Test results from the supplement of paper PMC10849652.
The full data set covers some 8,800 targets. This sample favours those with a hit. About 0.5% of all pairs of compound and target were hits. Values without a mark were called inactive.

Legend:
Test in all cases: log2 fold change, soluble protein after heating vs DMSO (PISA); higher = thermal stabilisation; K562 lysate, 10 uM; active = over 0.2 and 3.5 SD of the protein, either way, in both replicates (recomputed)
[1] = compound: C1=CC=C(C=C1)[C@H](COC2=CC3=C(C=C2)NC(=O)N3)NC(=O)C4=CC=CN(C4=O)CC5=CC(=C(C=C5)F)F
How it was run: (§1)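 Soluble protein was defined as the supernatant remaining after 21,000xg for 90 min, following pooling of heated aliquots and adjustment to 0.5% NP-40 at 4°C. Before that, crude K562 extract at 1 mg/mL protein in PBS pH 7.4 with 1 mM MgCl2 was treated with 10 μM compound for 30 min and heated for 3 min across 48°C-58°C. Quantification used TMTpro 16plex LC-MS/MS with channel sums equalised, and values are log-two fold changes in thermal stability relative to solvent controls from duplicates.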

[2] = compound: CC1=C(SC2=C1C(=N[C@H](C3=NN=C(N32)C)CC(=O)N)C4=CC=C(C=C4)Cl)C
How it was run: as §1

[3] = compound: CC1=C2C(=CC=C1)N=C(N(C2=O)C3=CC=CC=C3C)CN4C=NC5=C(N=CN=C54)N
How it was run: as §1

[4] = compound: Cc1sc2c(c1C)C(c1ccc(Cl)cc1)=N[C@@H](CC(=O)OC(C)(C)C)c1nnc(C)n1-2
How it was run: as §1

[5] = compound: c1ccc([C@@H]2C[C@H]2NC2CCNCC2)cc1
How it was run: as §1

Sequence of UniProt P49750 (P49750 whole entry, looked up): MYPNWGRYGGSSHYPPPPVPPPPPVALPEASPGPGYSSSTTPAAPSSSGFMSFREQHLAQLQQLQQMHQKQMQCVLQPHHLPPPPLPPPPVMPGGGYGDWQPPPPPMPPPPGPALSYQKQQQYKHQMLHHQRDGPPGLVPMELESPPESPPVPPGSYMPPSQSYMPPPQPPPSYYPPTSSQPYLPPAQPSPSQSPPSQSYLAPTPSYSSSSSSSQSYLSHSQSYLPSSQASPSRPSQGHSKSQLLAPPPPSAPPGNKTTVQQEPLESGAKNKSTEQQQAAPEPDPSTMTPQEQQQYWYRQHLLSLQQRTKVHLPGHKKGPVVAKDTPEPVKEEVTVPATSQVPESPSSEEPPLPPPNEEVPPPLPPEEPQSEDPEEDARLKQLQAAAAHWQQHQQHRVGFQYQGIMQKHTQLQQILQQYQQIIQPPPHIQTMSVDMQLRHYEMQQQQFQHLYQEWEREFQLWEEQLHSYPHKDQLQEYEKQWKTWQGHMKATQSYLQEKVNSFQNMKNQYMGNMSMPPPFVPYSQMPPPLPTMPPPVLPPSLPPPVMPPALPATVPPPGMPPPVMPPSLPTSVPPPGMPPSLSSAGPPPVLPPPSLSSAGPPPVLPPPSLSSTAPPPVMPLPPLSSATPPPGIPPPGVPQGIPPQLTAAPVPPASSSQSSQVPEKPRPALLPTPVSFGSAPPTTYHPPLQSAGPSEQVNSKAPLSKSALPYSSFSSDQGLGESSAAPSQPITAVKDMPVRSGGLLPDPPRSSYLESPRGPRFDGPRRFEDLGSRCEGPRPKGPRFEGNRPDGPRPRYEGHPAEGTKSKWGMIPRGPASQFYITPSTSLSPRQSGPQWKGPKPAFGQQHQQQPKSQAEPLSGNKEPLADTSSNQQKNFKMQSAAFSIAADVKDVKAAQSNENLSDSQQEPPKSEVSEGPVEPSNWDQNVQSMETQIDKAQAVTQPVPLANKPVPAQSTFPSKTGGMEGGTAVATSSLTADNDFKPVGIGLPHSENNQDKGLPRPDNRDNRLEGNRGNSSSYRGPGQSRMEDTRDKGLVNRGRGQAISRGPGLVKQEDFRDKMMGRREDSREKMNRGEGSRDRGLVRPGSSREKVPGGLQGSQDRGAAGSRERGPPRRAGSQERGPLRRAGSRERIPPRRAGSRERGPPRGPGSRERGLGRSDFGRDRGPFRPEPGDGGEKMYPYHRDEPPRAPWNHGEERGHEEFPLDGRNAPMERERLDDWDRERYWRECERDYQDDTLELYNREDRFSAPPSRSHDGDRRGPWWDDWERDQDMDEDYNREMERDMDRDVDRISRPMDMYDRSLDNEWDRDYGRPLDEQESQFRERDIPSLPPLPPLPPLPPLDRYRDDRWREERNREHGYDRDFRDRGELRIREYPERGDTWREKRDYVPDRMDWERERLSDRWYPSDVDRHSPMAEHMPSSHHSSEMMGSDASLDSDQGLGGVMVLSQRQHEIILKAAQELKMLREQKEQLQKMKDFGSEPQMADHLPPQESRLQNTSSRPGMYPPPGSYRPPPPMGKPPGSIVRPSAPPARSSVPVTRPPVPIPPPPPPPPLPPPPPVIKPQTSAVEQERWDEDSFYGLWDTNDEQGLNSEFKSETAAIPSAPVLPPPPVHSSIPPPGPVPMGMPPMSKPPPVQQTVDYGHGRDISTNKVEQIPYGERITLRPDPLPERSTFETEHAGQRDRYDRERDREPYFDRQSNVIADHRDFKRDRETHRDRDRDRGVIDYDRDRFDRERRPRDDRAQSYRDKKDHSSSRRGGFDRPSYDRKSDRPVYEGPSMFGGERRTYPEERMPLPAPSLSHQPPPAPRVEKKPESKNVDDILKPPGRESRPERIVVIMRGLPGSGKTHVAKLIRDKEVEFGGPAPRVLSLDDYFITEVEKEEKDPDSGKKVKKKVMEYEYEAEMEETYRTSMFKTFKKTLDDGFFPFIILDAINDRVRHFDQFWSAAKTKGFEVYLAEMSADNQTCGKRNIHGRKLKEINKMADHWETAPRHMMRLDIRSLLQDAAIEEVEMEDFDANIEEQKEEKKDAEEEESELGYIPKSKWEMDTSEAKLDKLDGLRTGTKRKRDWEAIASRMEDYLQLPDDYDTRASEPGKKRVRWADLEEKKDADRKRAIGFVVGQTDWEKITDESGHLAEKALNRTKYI
Sequence of UniProt Q96JC1 (Q96JC1 whole entry, looked up): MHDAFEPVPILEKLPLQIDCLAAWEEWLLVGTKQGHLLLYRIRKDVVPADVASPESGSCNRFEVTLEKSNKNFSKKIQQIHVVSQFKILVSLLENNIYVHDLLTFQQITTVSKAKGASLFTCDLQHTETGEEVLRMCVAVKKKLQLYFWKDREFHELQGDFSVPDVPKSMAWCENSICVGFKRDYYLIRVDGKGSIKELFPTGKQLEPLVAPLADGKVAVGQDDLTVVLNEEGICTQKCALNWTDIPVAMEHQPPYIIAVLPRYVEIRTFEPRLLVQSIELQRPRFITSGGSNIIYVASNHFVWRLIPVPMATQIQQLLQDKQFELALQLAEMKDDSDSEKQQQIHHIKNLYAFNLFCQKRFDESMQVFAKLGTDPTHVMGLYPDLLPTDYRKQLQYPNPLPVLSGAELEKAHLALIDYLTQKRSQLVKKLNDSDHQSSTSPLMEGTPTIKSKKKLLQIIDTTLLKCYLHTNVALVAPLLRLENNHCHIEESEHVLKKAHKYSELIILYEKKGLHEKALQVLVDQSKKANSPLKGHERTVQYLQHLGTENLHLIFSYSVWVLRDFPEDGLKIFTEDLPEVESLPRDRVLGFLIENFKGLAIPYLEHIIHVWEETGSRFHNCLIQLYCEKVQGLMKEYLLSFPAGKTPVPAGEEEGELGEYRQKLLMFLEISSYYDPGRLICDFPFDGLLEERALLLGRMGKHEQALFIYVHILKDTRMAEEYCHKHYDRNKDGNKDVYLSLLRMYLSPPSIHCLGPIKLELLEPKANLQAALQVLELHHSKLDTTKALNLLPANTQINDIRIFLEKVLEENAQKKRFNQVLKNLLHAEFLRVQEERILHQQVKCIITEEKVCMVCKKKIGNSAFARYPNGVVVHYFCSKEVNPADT
Sequence of UniProt Q96S15 (Q96S15 whole entry, looked up): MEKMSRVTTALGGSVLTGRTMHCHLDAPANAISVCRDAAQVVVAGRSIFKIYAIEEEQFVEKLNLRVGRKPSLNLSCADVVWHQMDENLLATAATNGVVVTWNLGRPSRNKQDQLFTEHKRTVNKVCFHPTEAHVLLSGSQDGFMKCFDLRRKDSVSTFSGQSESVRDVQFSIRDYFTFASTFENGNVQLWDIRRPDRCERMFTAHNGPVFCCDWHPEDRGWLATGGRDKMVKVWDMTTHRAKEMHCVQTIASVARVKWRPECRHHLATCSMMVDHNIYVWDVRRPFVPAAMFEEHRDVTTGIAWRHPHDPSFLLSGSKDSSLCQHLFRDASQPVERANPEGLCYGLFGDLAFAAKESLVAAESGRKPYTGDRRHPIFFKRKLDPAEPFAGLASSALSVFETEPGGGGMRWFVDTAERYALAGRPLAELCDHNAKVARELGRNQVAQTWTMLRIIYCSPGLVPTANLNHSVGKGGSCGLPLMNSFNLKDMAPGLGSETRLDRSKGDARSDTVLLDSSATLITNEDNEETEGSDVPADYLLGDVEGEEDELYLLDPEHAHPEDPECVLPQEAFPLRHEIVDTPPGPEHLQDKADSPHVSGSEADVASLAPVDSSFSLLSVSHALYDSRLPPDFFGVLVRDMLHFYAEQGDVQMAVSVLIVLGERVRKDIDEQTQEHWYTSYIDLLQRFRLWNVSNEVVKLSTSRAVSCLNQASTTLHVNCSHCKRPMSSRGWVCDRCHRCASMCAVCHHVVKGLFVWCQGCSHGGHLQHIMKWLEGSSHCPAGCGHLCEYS
Sequence of UniProt Q9H269 (Q9H269 whole entry, looked up): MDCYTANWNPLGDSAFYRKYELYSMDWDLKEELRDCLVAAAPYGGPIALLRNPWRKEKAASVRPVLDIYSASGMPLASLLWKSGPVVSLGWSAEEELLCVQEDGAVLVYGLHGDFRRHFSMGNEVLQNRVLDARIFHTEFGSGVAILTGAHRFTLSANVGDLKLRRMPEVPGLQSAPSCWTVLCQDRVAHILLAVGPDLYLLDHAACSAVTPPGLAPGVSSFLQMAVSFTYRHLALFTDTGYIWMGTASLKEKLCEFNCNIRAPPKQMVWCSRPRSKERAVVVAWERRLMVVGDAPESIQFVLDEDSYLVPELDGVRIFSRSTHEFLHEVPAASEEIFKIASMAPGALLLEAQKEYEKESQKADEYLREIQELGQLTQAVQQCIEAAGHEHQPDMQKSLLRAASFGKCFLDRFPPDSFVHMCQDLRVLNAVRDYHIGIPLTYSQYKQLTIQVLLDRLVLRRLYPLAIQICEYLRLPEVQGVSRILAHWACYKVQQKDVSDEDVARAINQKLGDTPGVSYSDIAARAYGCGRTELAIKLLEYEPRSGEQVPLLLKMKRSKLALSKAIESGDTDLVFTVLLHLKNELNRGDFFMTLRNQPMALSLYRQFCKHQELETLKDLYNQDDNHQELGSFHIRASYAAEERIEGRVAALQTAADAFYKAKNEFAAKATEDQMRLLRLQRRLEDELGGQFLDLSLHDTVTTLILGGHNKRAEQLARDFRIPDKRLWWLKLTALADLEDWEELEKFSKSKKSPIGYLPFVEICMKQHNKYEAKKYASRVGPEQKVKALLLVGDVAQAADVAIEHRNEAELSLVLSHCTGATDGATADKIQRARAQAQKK
Sequence of UniProt Q5MNZ9 (Q5MNZ9 whole entry, looked up): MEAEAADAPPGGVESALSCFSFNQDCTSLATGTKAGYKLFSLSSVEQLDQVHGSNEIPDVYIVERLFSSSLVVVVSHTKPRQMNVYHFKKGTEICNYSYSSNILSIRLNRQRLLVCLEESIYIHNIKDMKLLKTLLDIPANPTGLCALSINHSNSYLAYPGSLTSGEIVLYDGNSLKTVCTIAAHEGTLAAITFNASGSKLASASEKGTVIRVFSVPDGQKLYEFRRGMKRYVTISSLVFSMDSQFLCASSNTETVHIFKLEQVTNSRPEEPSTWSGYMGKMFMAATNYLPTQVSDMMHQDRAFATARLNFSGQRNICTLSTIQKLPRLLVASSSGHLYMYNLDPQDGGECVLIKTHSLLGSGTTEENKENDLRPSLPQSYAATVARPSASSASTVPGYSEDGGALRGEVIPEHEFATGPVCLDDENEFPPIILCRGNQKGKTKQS

Target	log2 fold change [1]	log2 fold change [2]	log2 fold change [3]	log2 fold change [4]	log2 fold change [5]
ZC3H11A (UniProt O75152)	-0.015	0	0.081	0.023	0.063
WDR45 isoform 2 (UniProt Q9Y484)	-0.024	0.061	0.073	-0.018	-0.014
YTHDC2 (UniProt Q9H6S0)	0.004	-0.018	-0.078	-0.002	0.058
VPS16 (UniProt Q9H269)	-0.035	-0.009	0.041	0.011	0.005
USP22 (UniProt Q9UPT9)	0.039	-0.025	0.012	0.045	0.055
USP10 isoform 2 (UniProt Q14694)	-0.038	0.029	0	-0.013	0.023
XPO5 (UniProt Q9HAV4)	-0.046	-0.021	0.002	-0.021	0.032
ZZEF1 (UniProt O43149)	-0.022	-0.004	0.012	-0.05	-0.028
ZNF593 (UniProt O00488)	-0.038	0.051	0.008	0.127	0.035
ZSWIM8 isoform 4 (UniProt A7E2V4)	0.076	-0.038	0.071	0.013	0.03
WDR24 (UniProt Q96S15)	-0.066	-0.475 (active)	-0.093	0.002	-0.024
VPS39 (UniProt Q96JC1)	-0.008	-0.002	-0.006	-0.009	0.3
ZFPM1 (UniProt Q8IX07)	0.073	-0.033	-0.012	-0.036	0.078
ZMAT2 (UniProt Q96NC0)	0.037	-0.01	0.03	0.03	0.013
USP9X (UniProt Q93008)	-0.033	0.005	0.014	0.008	-0.001
UQCC2 (UniProt Q9BRT2)	0.008	0.019	-0.056	-0.057	0.095
ZNF346 (UniProt Q9UL40)	0.031	-0.017		-0.205 (active)	-0.086
UNC13A (UniProt Q9UPW8)					-0.966
WAS (UniProt P42768)	0.003	-0.006		-0.095	0.053
WSB1 (UniProt Q9Y6I7)				0.036	-0.036
YBEY (UniProt P58557)			0.046	-0.016	

Target	log2 fold change [1]	log2 fold change [2]	log2 fold change [3]	log2 fold change [4]	log2 fold change [5]
XPO6 (UniProt Q96QU8)	-0.053	0.057	0.023	0.039	-0.045
WAC isoform 5 (UniProt Q9BTA9)				-0.232	
USP48 isoform 8 (UniProt Q86UV5)	0.006	-0.016	0.015	0.003	0.035
ZNF281 (UniProt Q9Y2X9)				-0.02	
ZNF146 (UniProt Q15072)				-0.059	
WIPI1 (UniProt Q5MNZ9)	0.094	0.023		0.035	-0.031
ZDHHC17 (UniProt Q8IUH5)			0.057	-0.181	-0.578
USP34 (UniProt Q70CQ2)	-0.002	-0.015	0	-0.004	0.073
WRNIP1 (UniProt Q96S55)	-0.051	-0.033	0.024	0.016	0.06
VASN (UniProt Q6EMK4)				-0.017	
ZNF644 (UniProt Q9H582)	0	0.003	-0.098	-0.009	0.01
WIPI2 (UniProt Q9Y4P8)	0.03	-0.033	-0.008	-0.055	-0.096
WIPI2 isoform 6 (UniProt Q9Y4P8)	0.092	0.088			-0.073
VARS (UniProt P26640)	-0.022	0.013	0.013	0	0.031
ZYG11A (UniProt Q6WRX3)	-0.075	-0.13			-0.012
VPS72 (UniProt Q15906)			0.027	-0.015	-0.035
ZBTB40 (UniProt Q9NUA8)			-0.06	-0.004	-0.432 (active)
USP16 (UniProt Q9Y5T5)	0.047	-0.015	0.011	0.038	-0.002
ZSCAN21 (UniProt Q9Y5A6)					-0.074
YLPM1 (UniProt P49750)	-0.029	-0.04	0.034	0.005	0.05
